Shown are actives, neighbours in structure and some others; about 2.1% of the full set was active somewhere.
BaF3 parental: reduces parental Ba/F3 cell viability, JAK2V617F counter-screen. CellTiter-Glo ATP luminescence. inhibition, % at 5.6 µM. actives 1.1% (n = 220,000);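 active = inhibition above a per-campaign cutoff, the mean inhibition of all tested compounds plus 3 SD, cut at about 27% in these data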;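 note: 0% = DMSO wells and 100% = JAK Inhibitor I control wells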
KLF5 inh: suppresses KLF5 promoter-driven expression; DLD-1 KLF5 promoter-luciferase reporter, luminescence; inhibition, % at 5 µM; actives 0.23% (n = 290,000); AID 1700;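 active = inhibition above a per-plate limit of that plate's mean compound inhibition plus 3 SD, cut at about 60% in these data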;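 note: 0% = DMSO wells and 100% = LY294002 at 200 µM; higher means less KLF5 promoter-driven luciferase light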
Ba/F3 V617F tox: loss of viability in JAK2V617F-driven Ba/F3 cells | inhibition, % at 5.6 µM | Ba/F3 EpoR-JAK2V617F viability, ATP luminescence | actives 1.1% (n = 220,000);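 active = inhibition above the campaign mean plus 3 SD over all tested compounds, cut at about 24% in these data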;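 note: cytokine-independent growth of Ba/F3 cells driven by EpoR plus mutant JAK2; 0% = DMSO-treated cells and 100% = JAK inhibitor I control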
APP transl inh: APP translation inhibition; SH-SY5Y APP 5'UTR-luciferase reporter, luminescence; inhibition, % at 2 µM; actives 0.82% (n = 190,000); AID 1285;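 active = inhibition above a set limit, derived from the sample mean plus 3 SD, cut at about 45% in these data; inconclusive = one replicate passes the limit while the other fails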
IEC-6 tox: counter-screen for KLF5 inhibitors: cytotoxicity in IEC-6 cells; IEC-6 cytotoxicity, luminescence viability; actives 0.78% (n = 290,000); AID 1825; inhibition, % at 5 µM; in the data active = inhibition above about 22%;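 note: 0% = plate median of test compound wells and 100% = cytotoxic reference compound wells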
aSyn 5UTR inh: 5' untranslated region of α-synuclein, MLPCN primary screen; inhibition, % (tested at 7.5 µM); actives 0.82% (n = 300,000); alpha-synuclein 5'UTR reporter, inhibitor activity; in the data active = inhibition above about 60%; inconclusive = no clear call, values can overlap the other calls;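 note: H4 neuroglioblastoma cells stably carrying SNCA 5'UTR luciferase fusion; 0% = DMSO wells and 100% = positive control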
* hit, by the source's call; ? = inconclusive; . = no result given.

SMILES	BaF3 parental	KLF5 inh	Ba/F3 V617F tox	APP transl inh	IEC-6 tox	aSyn 5UTR inh
CNC(=O)Nc1ccc(C(=O)N/N=C\C23CC[C@@H](O)CC2(O)CC[C@@H]2[C@@H]3CCC3(C)C(C4=CC(=O)OC4)CCC23O)cc1 (stereo partly drawn)	-0.7	-17.9	2.6	.	0.8	19.1
Cc1cc(C=O)c(C)n1C(C)C	4.9	-15.8	5.2	-15.3	0.4	-5.9
CC1CN(c2ccc([N+](=O)[O-])cc2Cl)CCN1 (stereo not drawn)	6.4	-3.6	0.1	3.7	0.1	-6.0
CC(=O)O[C@]1(C)C(=O)OC/C2=C/CN(C)CCC(OC(=O)[C@@](O)(C(C)O)C[C@H]1C)C2=O (stereo partly drawn)	.	-8.7	.	.	1.7	3.3
CNC(=O)Oc1ccc(-c2cn3cc(C)ccc3n2)cc1	7.1	46.6	10.8	-48.8	2.4	75.5*
CN1CCN2c3ccc(N)cc3CC3(C(=O)NC(=O)NC3=O)C2C1 (stereo not drawn)	-4.2	-35.5	-0.3	.	8.8	-3.1
CCCC[N+]12CCC(CC1)C(=C(c1ccccc1)c1ccccc1)C2	11.2	-32.7	2.3	8.2	-1.6	20.7
C=CC(C)C(C(=O)c1ccccc1)N(C)C (stereo not drawn)	30.7*	-27.5	27.1*	-8.2	11.3	.
CNP(=O)(Oc1ccccc1)OC12CC3CC(CC(C3)C1)C2 (stereo not drawn)	1.7	-2.9	2.9	10.5	-8.0	-1.7
CN1CCN(c2ccc([N+](=O)[O-])c3no[n+]([O-])c23)CC1	107.2*	9.9	99.2*	.	90.3*	97.8*
C=C1C(=O)[C@@]23C[C@H]4[C@@H]5[C@@]6(C)CCC[C@@]57[C@@H]2[C@@H](O)[C@@H]1C[C@H]3[C@H]7N4C6	.	.	.	.	.	-9.8
CC[n+]1c(/C=C/N(C)c2ccccc2)sc2ccc(Cl)cc21	72.2*	-7.4	80.1*	13.2	16.3	-11.7
Cc1csc(=N)n1Cc1ccccc1	8.6	-36.3	-0.7	.	-3.5	-24.9
CCCCCn1c(=O)c(C(=O)Nc2ccccc2S(N)(=O)=O)c(O)c2ccccc21	13.4	21.9	4.5	10.5	-2.2	68.8*
COc1cc(C(=O)N/N=C/C23CC[C@@H](O)CC2(O)CC[C@@H]2[C@@H]3CCC3(C)C(C4=CC(=O)OC4)CCC23O)ccc1O (stereo partly drawn)	-2.7	4.0	-7.0	.	3.6	35.1
CN(C)C(Cc1ccccc1)C(=O)c1ccccc1 (stereo not drawn)	34.3*	-53.9	12.3	0.6	-0.7	-14.8
CCn1c(NN=O)nc2ccccc21	7.2	-14.9	2.6	44.1	3.4	74.1*
COc1ccccc1CNC(=O)CCC(=O)N1C[C@H]2C[C@@H](C1)c1cccc(=O)n1C2	.	8.2	.	.	-1.4	3.9
Oc1c(Cl)c(Cl)c(Cl)c(Cl)c1Cl	.	.	.	.	.	-3.5
C[N+]12CCC(CC1)C(=C(c1ccccc1)c1ccccc1)C2	23.5	-17.8	5.1	1.2	-4.8	0.5
COc1cc(CN2CCN(c3cc(C)ccc3C)CC2)ccc1O	49.6*	-5.4	35.3*	-25.9	10.0	-22.7
C[C@]12CC[C@H]3C(CCC4(O)CC(O)CC[C@]34C=O)C1=CC[C@H]2c1ccc(=O)oc1 (stereo partly drawn)	.	-30.9	.	.	-12.1	81.5*
CN(C)C(Cc1ccccc1)C(=O)c1c[nH]c2ccccc12 (stereo not drawn)	.	-13.7	.	.	0.1	-64.4
Cc1nc2ncnn2c(C)c1CCC(=O)N1CCC2(CC1)OCCO2	1.6	-11.7	-0.6	5.4	-1.3	4.0
CC1CCC(C(C)C)C(OC(=O)Cn2c(COc3ccccc3)[n+](C)c3ccccc32)C1 (stereo not drawn)	100.9*	-1.7	98.7*	.	-6.6	66.5*
SMILES	BaF3 parental	KLF5 inh	Ba/F3 V617F tox	APP transl inh	IEC-6 tox	aSyn 5UTR inh
CC(=O)NC(Cc1ccc(N(CCCl)CCCl)cc1)C(=O)NC(C(=O)O)C(C)C (stereo not drawn)	1.9	10.8	3.1	1.6	3.9	16.5
OC(CN1CCCCC1)c1c[nH]c2ccccc12 (stereo not drawn)	.	-27.5	.	.	0.0	29.3
NC(=O)c1c(NC(=O)c2ccc(S(=O)(=O)N(CCCl)CCCl)cc2)sc2c1CCCCC2	4.4	-37.5	-1.0	-2.9	-5.9	.
CC(C(=O)c1c[nH]c2ccccc12)N1CCc2ccccc2C1 (stereo not drawn)	42.7*	-4.0	25.8*	-4.3	2.1	-5.6
CC[N+]12CCC(CC1)C(=C(c1ccccc1)c1ccccc1)C2	28.6*	14.6	8.5	-6.5	-1.2	15.4
C=CCN1C(=O)NC(=O)/C(=C/C=C/c2ccccc2)C1=O	10.1	-10.4	4.5	73.8*	-2.4	-69.5
CNc1ccc2oc(C[C@H]3O[C@@]4(CC[C@H]3C)O[C@H]([C@H](C)C(=O)c3ccc[nH]3)[C@H](C)C[C@H]4C)nc2c1C(=O)O	.	.	.	.	.	116.6*
CCCC[N+]12CCC(CC1)C(Cc1ccccc1)C2 (stereo not drawn)	30.8*	8.1	20.4	.	-0.2	23.3
CCOC(=O)c1ccc2c(c1)n(Cc1ccccc1)c(C)[n+]2CC	27.4*	-20.5	18.2	-41.1	-5.3	31.8
COC1CC(OC2CCC3(C)C(CCC4C3CCC3(C)C(C5=CC(=O)OC5)C(OC(C)=O)CC43O)C2)OC(C)C1OC1OC(COC2OC(CO)C(O)C(O)C2O)C(O)C(O)C1O (stereo not drawn)	.	.	.	.	.	114.5*
CCC(=Nc1ccc2c(c1)CCC2)c1c(O)n(-c2ccc(OC)cc2)c(=O)[nH]c1=O	-2.0	-16.5	0.3	.	1.4	8.2
Cc1nc2cc(-c3cccc(F)c3)nn2c(C)c1CCC(=O)N1CCC2(CC1)OCCO2	-1.2	-5.3	-4.4	27.1	-0.6	77.4*
O=C1CC(c2ccccc2)CC(O)=C1C=NCCN1CCN(C(=O)Cc2ccccc2)CC1 (stereo not drawn)	27.6*	-19.7	3.5	-8.0	4.7	-4.0
COc1ccc(-c2cc(-c3ccccc3)[n+](C)c(-c3ccccc3)c2)cc1	76.2*	31.7	99.1*	-1.6	11.3	33.9
O=C1COc2ccc(C(=O)COC(=O)Cc3ccccc3)cc2N1	.	.	.	.	.	-10.8
CN1Cc2c(c(C#N)c(N)n(C)c2=S)CC1(C)C	-1.8	-11.1	-2.6	-1.0	-5.5	14.4
CC12CC[C@H]3[C@@H](CCC4(O)C[C@H](O)CCC34/C=N/NC(=O)c3ccccc3[N+](=O)[O-])C1(O)CCC2C1=CC(=O)OC1 (stereo partly drawn)	.	-28.7	.	.	1.0	117.3*
O=C(/C=C/c1c[nH]c2ccccc12)c1c(O)n(CCc2ccccc2)c(=O)[nH]c1=O	34.5*	15.7	-1.0	.	0.6	25.9
c1ccc2c(CN3CCCCCCC3)c[nH]c2c1	38.0*	-4.8	48.7*	0.0	-2.7	12.3

Assay outcomes deposited in PubChem BioAssay by several laboratories.
